According to the supplement of paper PMC7411640:
Structures can show the parent of a compound that is named as a salt.

The compounds below were run on MDA-MB-468 (assay: phospho-S6 immunofluorescence (DAPI-normalised), per-plate z-score; higher = higher phospho-S6 signal (less pathway suppression)). Conditions: co-treatment: vehicle; 24 h.
Method: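 GPCR-targeted compound library (MedChemExpress HY-L006) tested on MDA-MB-468 PTEN-null TNBC cells in 384-well plates at 0.1, 1 or 10 uM, combined with vehicle, GDC0941 450 nM or lapatinib 1 uM, for 24 h. Phospho-S6 (S240/244) immunofluorescence normalised to DAPI and expressed as a per-plate z-score; values are the mean of biological triplicates.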

Compound | phospho-S6 immunofluorescence (z-score)
CNc1nc(NCc2ccc(NS(C)(=O)=O)cc2Cl)cc(-c2ccccn2)n1 (compound 10 µM) | -4.83
CC(C)[C@H](NC(=O)[C@H](CCCN=C(N)N)NC(=O)[C@@H](N)CC(=O)O)C(=O)N[C@@H](Cc1ccc(O)cc1)C(=O)N[C@H](C(=O)N[C@@H](Cc1cnc[nH]1)C(=O)N1CCC[C@H]1C(=O)N[C@@H](Cc1ccccc1)C(=O)O)C(C)C [Angiotensin II 5-valine] (compound 10 µM) | 0.07
O=C(c1ccc(OCCCc2c[nH]cn2)cc1)C1CC1 [Ciproxifan (maleate)] (compound 10 µM) | 0.21
O=C(O)COCCN1CCN(C(c2ccccc2)c2ccc(Cl)cc2)CC1 (stereo not drawn) [Cetirizine (dihydrochloride)] (compound 10 µM) | 0.52
COCCc1ccc(OCC(O)CNC(C)C)cc1 (stereo not drawn) [Metoprolol (Succinate)] (compound 10 µM) | 1.15
CCCCCCOc1nsnc1C1=CCCN(C)C1 [Xanomeline (oxalate)] (compound 10 µM) | 1.16
COc1cc2nc(N3CCN(C(=O)C4CCCO4)CC3)nc(N)c2cc1OC (stereo not drawn) [Terazosin (hydrochloride dihydrate)] (compound 10 µM) | 0.87
CC(=O)N[C@H](Cc1ccc2ccccc2c1)C(=O)N[C@H](Cc1ccc(Cl)cc1)C(=O)N[C@H](Cc1cccnc1)C(=O)N[C@@H](CO)C(=O)N(C)[C@@H](Cc1ccc(O)cc1)C(=O)N[C@H](CC(N)=O)C(=O)N[C@@H](CC(C)C)C(=O)N[C@@H](CCCCNC(C)C)C(=O)N1CCC[C@H]1C(=O)N[C@H](C)C(N)=O [Abarelix] (compound 10 µM) | -0.38
